Data: PubChem BioAssay AID1946 (Johns Hopkins Ion Channel Center, 2009)
The campaign covered roughly 2,400 compounds. About 180 (7.5%) were called active. The list comes from a sample in which actives are over-represented; it also holds similar structures and randomly drawn compounds. Values without a mark were called inactive.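 The calls were made as follows: active = readout below zero, meaning a drop past 3 SD under the dofetilide-free negative control mean; inactive = the rest.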

What follows are compounds tested against Potassium voltage-gated channel subfamily KQT member 2 (Rattus norvegicus) (UniProt O88943) (assay: rat KCNQ2 channel inhibition by compounds alone, confirmation, counter-screen for hERG block protector project, cell-based, CHO, FluxOR thallium flux (AID 1946)). Details: CHO-KCNQ2 cells, FluxOR thallium flux fluorescence; at 10 µM; active compounds read low; zero marks the 3-SD hit cutoff.
Chain of Potassium voltage-gated channel subfamily KQT member 2 (Rattus norvegicus) (O88943 whole entry, looked up): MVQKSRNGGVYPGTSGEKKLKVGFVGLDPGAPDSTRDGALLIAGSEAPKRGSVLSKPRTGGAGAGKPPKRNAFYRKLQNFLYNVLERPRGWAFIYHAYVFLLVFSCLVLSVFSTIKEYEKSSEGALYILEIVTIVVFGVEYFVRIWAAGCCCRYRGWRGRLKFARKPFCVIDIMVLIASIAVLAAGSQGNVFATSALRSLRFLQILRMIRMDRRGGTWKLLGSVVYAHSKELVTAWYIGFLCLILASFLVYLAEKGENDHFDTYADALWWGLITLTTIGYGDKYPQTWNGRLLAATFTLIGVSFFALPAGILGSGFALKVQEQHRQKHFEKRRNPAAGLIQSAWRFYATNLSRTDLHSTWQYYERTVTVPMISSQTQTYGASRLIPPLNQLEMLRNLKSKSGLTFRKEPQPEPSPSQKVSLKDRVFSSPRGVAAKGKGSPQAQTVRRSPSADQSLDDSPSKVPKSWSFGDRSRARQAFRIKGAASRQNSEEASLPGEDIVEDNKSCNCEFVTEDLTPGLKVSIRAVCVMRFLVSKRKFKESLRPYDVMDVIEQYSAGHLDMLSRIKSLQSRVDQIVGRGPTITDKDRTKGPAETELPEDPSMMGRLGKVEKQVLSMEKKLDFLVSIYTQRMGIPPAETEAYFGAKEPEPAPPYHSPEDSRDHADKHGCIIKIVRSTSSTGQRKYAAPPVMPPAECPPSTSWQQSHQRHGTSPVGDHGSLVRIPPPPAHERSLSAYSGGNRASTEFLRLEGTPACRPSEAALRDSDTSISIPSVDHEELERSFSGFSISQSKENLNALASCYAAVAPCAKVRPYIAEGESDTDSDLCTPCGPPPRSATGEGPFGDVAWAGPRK

SMILES | activity change vs negative control
COc1cc(/C=C2/SC(=S)N(CC(=O)O)C2=O)ccc1OCC(=O)Nc1ccc(C)c(C)c1 | -3.8% (active)
CC1=NN(C(=O)c2ccc(Cl)cc2)C(O)(c2ccccc2)C1 (stereo not drawn) | 16%
N#Cc1ccc(-c2ccc(OCC(=O)Nc3cccnc3)cc2)cc1 | 13.9%
CSc1nc2c(c(=O)[nH]1)C(c1ccccc1Cl)CC(=O)N2 (stereo not drawn) | 1.5%
O=C(COc1ccc(Br)cc1Cl)NC(=S)N1CCc2ccccc21 | 9.4%
O=C1CCN(S(=O)(=O)c2ccc(Cl)cc2)CCN1 | -0.2% (active)
CCOC(=O)c1sc2nc(C)nc(SCC(=O)N(C)C3CCS(=O)(=O)C3)c2c1C (stereo not drawn) | 20.9%
CCOC(=O)c1sc(NC(=S)NC(=O)c2ccccc2)nc1C | 20.3%
O=C(NC(=S)N1CCc2ccccc21)c1ccccc1Br | 126%
CC1CN(C(=S)NC(=O)c2ccc(Cl)cc2)CC(C)O1 (stereo not drawn) | 28.2%
O=C1C(=O)N(CCN2CCOCC2)C(c2cccnc2)/C1=C(/O)c1ccc(Cl)cc1 (stereo not drawn) | 6.1%
Cn1ncc2c(NNC(=O)c3ccc(O)cc3)ncnc21 | -3.1% (active)
Cc1ccc(C(C)NC(=O)c2ccc3c(c2)OCO3)cc1C (stereo not drawn) | 58.4%
Cc1cccc(NC(=S)NC(=O)c2ccc(Br)o2)c1C | 27.3%
Cc1sc2nc(CN3CCOCC3)[nH]c(=S)c2c1C | 108%
Nc1nc2c(s1)CCc1c-2cnn1-c1ccccc1 | -0.2% (active)
CCN(CC)C(=S)NC(=O)c1ccc(Cl)cc1Cl | 32%
CCOC(=O)C1=NN(C(=O)c2ccccc2)C(O)(c2ccc(C)cc2)C1 (stereo not drawn) | 32%
O=C(NC(=S)Nc1ccccc1N1CCCC1)c1ccco1 | 39%
COc1ccc(C(=O)NCC(=O)OCn2nnc3ccccc3c2=O)cc1OC | 5.4%
COC(=O)c1c(NC(=S)Nc2ccc(F)cc2[N+](=O)[O-])sc2c1CCCCC2 | 25.2%
c1ccc(-c2n[nH]c(-c3ccccn3)n2)cc1 | 20.5%
CC(C)(C)NC(=O)C(=O)NNC(=O)c1cccc(Br)c1 | 40%
Cc1ccc(CNC(=O)c2ccc(CNc3c(N4CCCC4)c(=O)c3=O)cc2)cc1 | -1.7% (active)
CC(C)(C)c1cc(C(=O)NNC(=O)c2ccc(Cl)cc2)no1 | 53.5%
C=CCn1c(=S)[nH]c2scc(-c3cccs3)c2c1=O | 121%
O=C(N/N=C/c1ccccn1)c1cc(-c2ccc(Br)cc2)nc2ccccc12 | -4.7% (active)
CC(=O)c1cccc(NC(=O)NCc2cccs2)c1 | 8.1%
